Assay results: PubChem BioAssay (Tox21)
“And” between values parts separate entries of the source, which are not always exact repeats. Identical values can stand only once. Inconclusive results are not listed. The source made the active and inactive calls. Unless noted, the call rests on the fitted dose curve; in most records, active means well fitted curve in the direction sought with a large enough effect in the repeat runs; inconclusive means weak or mixed curves; inactive means no such curve, though single readings can be large; an effect the other way counts as inactive or inconclusive.

What was measured:
[1] = target: Thyrotropin receptor (Homo sapiens) (UniProt P16473); experiment: qHTS assay to identify small molecule agonists of the thyroid stimulating hormone receptor (TSHR) signaling pathway (AID 1224843; calls by dose curve; further: nearly all actives have a fitted effect of over 45% in size)
Sequence of Thyrotropin receptor (Homo sapiens) (P16473 whole entry, looked up): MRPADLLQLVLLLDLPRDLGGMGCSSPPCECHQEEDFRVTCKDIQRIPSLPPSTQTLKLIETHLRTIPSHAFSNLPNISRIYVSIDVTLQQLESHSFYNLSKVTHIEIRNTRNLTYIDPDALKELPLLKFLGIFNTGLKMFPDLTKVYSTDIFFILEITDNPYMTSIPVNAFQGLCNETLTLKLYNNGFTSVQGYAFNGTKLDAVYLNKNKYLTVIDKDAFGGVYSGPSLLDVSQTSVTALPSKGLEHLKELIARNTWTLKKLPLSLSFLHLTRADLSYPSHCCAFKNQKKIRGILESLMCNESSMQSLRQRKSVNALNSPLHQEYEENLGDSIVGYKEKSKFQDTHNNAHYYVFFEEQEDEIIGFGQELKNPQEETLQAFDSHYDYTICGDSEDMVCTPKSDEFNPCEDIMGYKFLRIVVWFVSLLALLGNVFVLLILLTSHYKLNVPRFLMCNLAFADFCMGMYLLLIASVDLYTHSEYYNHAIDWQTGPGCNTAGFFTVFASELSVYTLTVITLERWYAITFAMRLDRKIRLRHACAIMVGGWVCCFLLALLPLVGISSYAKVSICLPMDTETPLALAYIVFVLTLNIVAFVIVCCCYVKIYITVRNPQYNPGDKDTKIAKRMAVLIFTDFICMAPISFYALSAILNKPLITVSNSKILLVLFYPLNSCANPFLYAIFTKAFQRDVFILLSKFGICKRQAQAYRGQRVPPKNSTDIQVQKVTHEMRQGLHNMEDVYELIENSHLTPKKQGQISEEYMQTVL
Outline: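 Cell line HEK293 with TSHR; density 800/well. Exposure 30 min RT. Readout HTRF cAMP (cAMP-d2/anti-cAMP-cryptate), 1 h RT before reading.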

[2] = qHTS assay to identify small molecule agonists of the hypoxia (HIF-1) signaling pathway - cell viability counter screen (AID 1224844; calls by dose curve; further: nearly all actives have a fitted effect of over 50% in size)
Outline: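 HRE-bla ME-180 cells, 2,000/well in 0.5% dialyzed FBS medium, treated 17 h at 37C with compounds. Viability read in the same wells as the bla reporter, by CellTiter-Glo luminescence after 30 min at room temperature.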

[3] = qHTS assay to identify small molecule agonists of H2AX (AID 1224845; active means well fitted activation curve with a large enough effect in the signal ratio in the repeat runs, not every such curve was filed as active; the % refers to the signal ratio)
Outline: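 Wild-type CHO-K1 cells plated overnight, then exposed 3 hr at 37C to compounds at 15 concentrations (0.76% DMSO). Lysed, then HTRF anti-pH2AX(S139)-cryptate/anti-H2AX-d2 detection after 24 hr at room temperature; emissions 665 and 620 nm.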

[4] = qHTS assay to identify small molecule agonists of the hypoxia (HIF-1) signaling pathway (AID 1224846; active means well fitted activation curve with a large enough effect in the signal ratio in the repeat runs, not every such curve was filed as active; the % refers to the signal ratio)
Outline: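 HRE-bla ME-180 beta-lactamase reporter cells in medium with 0.5% dialyzed FBS, pre-incubated 5 h then exposed to compounds 17 h at 37C, 5% CO2; reporter induction read with CCF4-AM FRET substrate.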

[5] = qHTS assay to identify small molecule agonists of H2AX - cell viability counter screen (AID 1224847; calls by dose curve; further: top concentration of the series differs between compounds; nearly all actives have a fitted effect of over 30% in size)
Outline: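 Counter-screen for viability: CellTiter-Glo ATP luminescence read after 3 h compound treatment (15-point titration, 0.76% DMSO final) of CHO-K1 cells at 37C, with 30 min room-temperature reagent incubation.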

[6] = qHTS RealTime-Glo MT Cell Viability Assay in HepG2 cells - 24 hour (AID 1224867); further: nearly all actives have a fitted effect of over 50% in size
Outline: (§1)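 Luminescence read-out: viable HepG2 cells reduce a prosubstrate to a NanoLuc substrate, giving a signal proportional to live cell number. Reads taken at 0, 8, 16, 24, 32 and 40 h of compound exposure at 37 C.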

[7] = qHTS RealTime-Glo MT Cell Viability Assay in HEK293 cells - 32 hour (AID 1224868); further: top concentration of the series differs between compounds; nearly all actives have a fitted effect of over 50% in size
Outline: (§2)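 Nonlytic real-time viability readout: viable cells convert prosubstrate to NanoLuc substrate, giving luminescence proportional to live cell number. HEK293, 600 cells/well, compound added after 5 h, continuous culture at 37 C.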

[8] = A CellTox Green Cytotoxicity Assay to monitor cytotoxicity in HEK293 cells - 0 hour (AID 1224869); further: nearly all actives have a fitted effect of over 50% in size
Outline: (§3)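 HEK293 cells, 600/well, were preincubated 5 hours and then exposed to compounds at 37 C for up to 40 hours. A cell-impermeant cyanine dye staining dead-cell DNA was read by fluorescence at 0, 8, 16, 24, 32 and 40 h time points.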

[9] = qHTS RealTime-Glo MT Cell Viability Assay in HepG2 cells - 40 hour (AID 1224870); further: nearly all actives have a fitted effect of over 50% in size
Outline: (§4)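 HepG2 cells mixed with RealTime-Glo MT reagents (NanoLuc plus cell-permeant prosubstrate) were seeded at 600 cells/well, incubated 5 h at 37 C/5% CO2, then pinned with compounds in DMSO; nonlytic luminescence tracked viability during 40 h treatment.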

[10] = A CellTox Green Cytotoxicity Assay to monitor cytotoxicity in HEK293 cells - 40 hour (AID 1224871); further: nearly all actives have a fitted effect of over 45% in size
Outline: as §3

[11] = qHTS RealTime-Glo MT Cell Viability Assay in HEK293 cells - 16 hour (AID 1224872)
Outline: as §2

[12] = qHTS RealTime-Glo MT Cell Viability Assay in HepG2 cells - 8 hour (AID 1224873); further: nearly all actives have a fitted effect of over 55% in size
Outline: as §4

[13] = qHTS RealTime-Glo MT Cell Viability Assay in HEK293 cells - 40 hour (AID 1224874); details: RealTime-Glo luminescence; max response: stronger effect = lower value; further: nearly all actives have a fitted effect of over 50% in size
Outline: (§5)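 600 cells/well were plated with the nonlytic NanoLuc/prosubstrate reagent, pre-incubated 5 h, then given 23 nL of compound in DMSO. Incubation at 37 C for 40 h, with luminescence from viable-cell-reduced substrate read repeatedly from 0 h.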

[14] = A CellTox Green Cytotoxicity Assay to monitor cytotoxicity in HEK293 cells - 24 hour (AID 1224875); further: series mostly up to about 77 µM; nearly all actives have a fitted effect of over 45% in size
Outline: as §3

[15] = A CellTox Green Cytotoxicity Assay to monitor cytotoxicity in HepG2 cells - 16 hour (AID 1224876); further: nearly all actives have a fitted effect of over 45% in size
Outline: (§6)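 HepG2 cells, 600/well, preincubated 5 h with CellTox Green dye, then exposed to Tox21 compounds in DMSO at 37 C for up to 40 h. Dead-cell DNA fluorescence read at the indicated time point.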

[16] = qHTS RealTime-Glo MT Cell Viability Assay in HepG2 cells - 32 hour (AID 1224877); further: nearly all actives have a fitted effect of over 55% in size
Outline: as §1

[17] = A CellTox Green Cytotoxicity Assay to monitor cytotoxicity in HepG2 cells - 24 hour (AID 1224878); further: nearly all actives have a fitted effect of over 45% in size
Outline: as §6

[18] = A CellTox Green Cytotoxicity Assay to monitor cytotoxicity in HepG2 cells - 40 hour (AID 1224879); further: nearly all actives have a fitted effect of over 40% in size
Outline: as §6

[19] = qHTS RealTime-Glo MT Cell Viability Assay in HEK293 cells - 0 hour (AID 1224880)
Outline: as §5
On the % scale 0 is the no-effect control and ±100 the full control effect.

CCOCCOCCOCCO
inactive: outcome [1] | outcome [2] | outcome [3] | outcome [4] | outcome [5] | Potency [6] | Potency [7] | outcome [8] | outcome [9] | Potency [10] | Potency [11] | Potency [12] | max response [13] 3.42% and 9.26% | Potency [14] | outcome [15] | outcome [16] | Potency [17] | Potency [18] | outcome [19]

CC(C)CCCCCCCOC(=O)CCCCC(=O)OCCCCCCCC(C)C
inactive: outcome [1] | outcome [2] | outcome [3] | outcome [4] | outcome [5] | Potency [6] | Potency [7] | outcome [8] | outcome [9] | Potency [10] | Potency [11] | Potency [12] | max response [13] -6.27% and 3.22% | Potency [14] | outcome [15] | outcome [16] | Potency [17] | Potency [18] | outcome [19]

CC1(C)OC[C@@H]2O[C@@]3(C(=O)O)OC(C)(C)O[C@H]3[C@@H]2O1
inactive: outcome [1] | outcome [2] | outcome [3] | outcome [4] | outcome [5] | Potency [6] | Potency [7] | outcome [8] | outcome [9] | Potency [10] | Potency [11] | Potency [12] | max response [13] -6.82% and 4.68% | Potency [14] | outcome [15] | outcome [16] | Potency [17] | Potency [18] | outcome [19]

COCCOC(=O)c1ccccc1C(=O)OCCOC
inactive: outcome [1] | outcome [2] | outcome [3] | outcome [4] | outcome [5] | Potency [6] | Potency [7] | outcome [8] | outcome [9] | Potency [10] | Potency [11] | Potency [12] | max response [13] 0.573% and 0.131% | Potency [14] | outcome [15] | outcome [16] | Potency [17] | Potency [18] | outcome [19]

CCNC(=S)NCC
inactive: outcome [1] | outcome [2] | outcome [3] | outcome [4] | outcome [5] | Potency [6] | Potency [7] | outcome [8] | outcome [9] | Potency [10] | Potency [11] | Potency [12] | max response [13] -2.25% and -1.34% | Potency [14] | outcome [15] | outcome [16] | Potency [17] | Potency [18] | outcome [19]

O=C(OCC1CCC2OC2C1)C1CCC2OC2C1 (configuration not stated)
inactive: outcome [1] | outcome [2] | outcome [3] | outcome [4] | outcome [5] | Potency [6] | Potency [7] | outcome [8] | outcome [9] | Potency [10] | Potency [11] | Potency [12] | max response [13] 2.18% and 1.6% | Potency [14] | outcome [15] | outcome [16] | Potency [17] | Potency [18] | outcome [19]

COC(=O)CCCC(=O)OC
inactive: outcome [1] | outcome [2] | outcome [3] | outcome [4] | outcome [5] | Potency [6] | Potency [7] | outcome [8] | outcome [9] | Potency [10] | Potency [11] | Potency [12] | max response [13] 4.51% and 15.2% | Potency [14] | outcome [15] | outcome [16] | Potency [17] | Potency [18] | outcome [19]

CC(=O)OCc1ccccc1
inactive: outcome [1] | outcome [2] | outcome [3] | outcome [4] | outcome [5] | Potency [6] | Potency [7] | outcome [8] | outcome [9] | Potency [10] | Potency [11] | Potency [12] | max response [13] -41.8% and -21% | Potency [14] | outcome [15] | outcome [16] | Potency [17] | Potency [18] | outcome [19]

CCOC(=O)n1ccn(C)c1=S
inactive: outcome [1] | outcome [2] | outcome [3] | outcome [4] | outcome [5] | Potency [6] | Potency [7] | outcome [8] | outcome [9] | Potency [10] | Potency [11] | Potency [12] | max response [13] 1.12% and 2.41% | Potency [14] | outcome [15] | outcome [16] | Potency [17] | Potency [18] | outcome [19]

O=C(O)c1ccccc1C(=O)O
inactive: outcome [1] | outcome [2] | outcome [3] | outcome [4] | outcome [5] | Potency [6] | Potency [7] | outcome [8] | outcome [9] | Potency [10] | Potency [11] | Potency [12] | max response [13] -5.44% and 3.46% | Potency [14] | outcome [15] | outcome [16] | Potency [17] | Potency [18] | outcome [19]

CCCCCCCCCCN
inactive: outcome [1] | outcome [2] | outcome [3] | outcome [4] | outcome [5] | Potency [6] | Potency [7] | outcome [8] | outcome [9] | Potency [10] | Potency [11] | Potency [12] | max response [13] 0.163% and 1.85% | Potency [14] | outcome [15] | outcome [16] | Potency [17] | Potency [18] | outcome [19]

C[C@]12CC[C@@H]3c4ccc(O)cc4CC[C@H]3[C@@H]1C[C@@H](O)[C@@H]2O
inactive: outcome [1] | outcome [2] | outcome [3] | outcome [4] | outcome [5] | Potency [6] | Potency [7] | outcome [8] | outcome [9] | Potency [10] | Potency [11] | Potency [12] | max response [13] -25.2% | Potency [14] | outcome [15] | outcome [16] | Potency [17] | Potency [18] | outcome [19]

CC(CCO)CC(C)(C)C (configuration not stated)
inactive: outcome [1] | outcome [2] | outcome [3] | outcome [4] | outcome [5] | Potency [6] | Potency [7] | outcome [8] | outcome [9] | Potency [10] | Potency [11] | Potency [12] | max response [13] -6.13% and 0.884% | Potency [14] | outcome [15] | outcome [16] | Potency [17] | Potency [18] | outcome [19]
